Experimental findings from PubChem BioAssay are described below.

SMILES strings stand for the structures. The source made the active and inactive calls.

Test [1] can be described thus: binders of probe aFSTL3 on microarray, primary screen, stem cell growth factor project, biochemical, small-molecule microarray, fluorescence 635/667 (AID 1064).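 Note: measures binding of the biotinylated anti-FSTL3 antibody to printed compounds.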 To be noted: higher = more signal.
Test [2] is described as follows: binders from COS7 lysate, DM2A8 probe, primary screen, torsin A project, cell lysate, small-molecule microarray, fluorescence 635/667 (AID 1065). To be noted: higher = more signal, COS7 lysate expressing mutant human TOR1A.
The nature of test [3]: binders of probe aFGF2 on microarray, primary screen, stem cell growth factor project, biochemical, small-molecule microarray, fluorescence 635/667 (AID 1067).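 Note: measures binding of biotinylated aFGF2 protein to printed compounds on slides; z-score merges feature fluorescence and signal-to-noise across triplicate slides.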 Particulars: higher = more signal.
Test [4] is described as follows: binders of probe aFGF10 on microarray, primary screen, stem cell growth factor project, biochemical, small-molecule microarray, fluorescence 635/667 (AID 1071).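 Note: score merges 667 nm spot intensity and signal to noise from triplicate slides.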 Particulars: higher = more signal.
The target in test [5] is Neurogenic locus notch homolog protein 2 (Homo sapiens) (UniProt Q04721). As to the kind of experiment: Notch2 binders on small-molecule microarrays, primary screen, biochemical, small-molecule microarray, 635 nm fluorescence, stem cell growth factors (AID 1073). Particulars: Notch2 binding, higher = more signal.
Test [6] has as its target Pro-neuregulin-1, membrane-bound isoform (Homo sapiens) (UniProt Q02297). Put plainly: NRG1 binders on small-molecule microarrays, primary screen, psychiatric disease protein project, biochemical, small-molecule microarray, fluorescence 635/667 (AID 1075).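 Note: score combines 667 nm spot fluorescence with signal to noise.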 To be noted: NRG1 binding, 635 nm fluorescence, higher = more signal.
The subject of test [7] is Neuregulin-1 EGF-like domain. As to the kind of experiment: binders of neuregulin-1 EGF-like domain, primary screen, biochemical, small-molecule microarray, 635 nm fluorescence (AID 1081).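 Note: binding of the protein to compounds printed on small-molecule microarray slides.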 To be noted: small-molecule microarray binding, higher = more signal.
Test [8] can be described thus: FRG1 promoter luciferase signal modulators, primary screen, FRG1 inhibition for FSHD, cell-based, C2C12 myotubes, firefly/Renilla luciferase, luminescence (AID 1084). Particulars: higher = more signal, called active from +8 up or from −8 down.
Test [9] is described as follows: binders of probe aFST on microarray, primary screen, stem cell growth factor project, biochemical, small-molecule microarray, fluorescence 635/667 (AID 1086).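 Note: score merges 667 nm fluorescence with signal-to-noise of each printed compound spot.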 Particulars: higher = more signal.
Test [10] in a line: binders of probe aHhip on microarray, primary screen, stem cell growth factor project, biochemical, small-molecule microarray, fluorescence 635/667 (AID 1087).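 Note: score merges spot fluorescence at 667nm with spot signal to noise ratio.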 To be noted: higher = more signal.
Test [11] relates to PRMT1 (protein arginine N-methyltransferase 1). As to the kind of experiment: PRMT1 binders on small-molecule microarrays, primary screen, biochemical, small-molecule microarray, 635 nm fluorescence (AID 1088).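 Note: binding of Prmt1 protein to compounds spotted on small-molecule microarray slides.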 Particulars: small-molecule microarray binding, higher = more signal.
Test [12] in a line: yeast growth modulation, basal conditions, primary screen, YJM789 clinical isolate, OD600, 24 h (AID 1089).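 Note: growth of clinical yeast isolate S. cerevisiae YJM 789 seeded 1000 cells per well; test concentration not given here.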 To be noted: S. cerevisiae YJM789 growth, higher = more signal, called active from +8 up or from −8 down.
A short description of test [13]: fission yeast growth modulation, primary screen, strain 972, OD600, 24 h, no modulator (AID 1090).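 Note: basal condition with compound alone and no growth modifier present; test concentration not given here.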 Particulars: S. pombe 972 growth, higher = more signal, called active from +8 up or from −8 down.
Test [14] is described as follows: S. cerevisiae growth modulation with rapamycin, primary screen, strain BY4716, OD600, 96 h (AID 1091). Note: test concentration not given here. To be noted: higher = more signal, called active from +8 up or from −8 down.
Test [15] concerns the target Torsin-1A-interacting protein 2 (Homo sapiens) (UniProt Q8NFQ8). Put plainly: LULL1 binders on small-molecule microarray, primary screen, cell lysate, human LULL1 lysate, 635/667 nm fluorescence (AID 1092).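 Note: score merges per-feature 667 nm fluorescence with signal-to-noise.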 To be noted: hLULL1 lysate binding, 635 nm fluorescence, higher = more signal.
The nature of test [16]: E. coli growth modulation, two-sided OD650, primary screen, E. coli filamentation project, strain DRC41, 24 h (AID 1093).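 Note: MC1000 strain lacking acrAB efflux and sulA so SOS filamentation is blocked; test concentration not given here.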 To be noted: OD650, 24 h, higher = more signal, called active from +8 up or from −8 down.
Test [17] in a line: small-molecule microarray binders of probe aLefty2, primary screen, biochemical, biotinylated probe, 635/667 nm fluorescence (AID 1094).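 Note: score merges spot fluorescence near 667 nm with spot signal-to-noise ratio.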 Particulars: higher = more signal.
Test [18] deals with Noggin (protein binding on small-molecule microarray). As to the kind of experiment: Noggin binders on small-molecule microarray, primary screen, biochemical, 635/667 nm fluorescence (AID 1095).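 Note: score merges 667 nm feature fluorescence with signal to noise over triplicate slides.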 Particulars: 635 nm fluorescence, higher = more signal.
Test [19] deals with Neurogenic locus notch homolog protein 3 (Homo sapiens) (UniProt Q9UM47). As to the kind of experiment: NOTCH3 binders on small-molecule microarray, primary screen, biochemical, 635/667 nm fluorescence (AID 1096). Particulars: NOTCH3 binding, 635 nm fluorescence, higher = more signal.
Test [20] can be described thus: small-molecule microarray binders of probe aEGFR, primary screen, biochemical, biotinylated probe, 635/667 nm fluorescence (AID 1097).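 Note: probe is a biotinylated anti-EGFR antibody binding compounds printed on slides; score combines fluorescence near 667 nm and signal to noise of each spot.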 Particulars: higher = more signal.

Chain of Torsin-1A-interacting protein 2 (Homo sapiens) (Q8NFQ8 whole entry, looked up): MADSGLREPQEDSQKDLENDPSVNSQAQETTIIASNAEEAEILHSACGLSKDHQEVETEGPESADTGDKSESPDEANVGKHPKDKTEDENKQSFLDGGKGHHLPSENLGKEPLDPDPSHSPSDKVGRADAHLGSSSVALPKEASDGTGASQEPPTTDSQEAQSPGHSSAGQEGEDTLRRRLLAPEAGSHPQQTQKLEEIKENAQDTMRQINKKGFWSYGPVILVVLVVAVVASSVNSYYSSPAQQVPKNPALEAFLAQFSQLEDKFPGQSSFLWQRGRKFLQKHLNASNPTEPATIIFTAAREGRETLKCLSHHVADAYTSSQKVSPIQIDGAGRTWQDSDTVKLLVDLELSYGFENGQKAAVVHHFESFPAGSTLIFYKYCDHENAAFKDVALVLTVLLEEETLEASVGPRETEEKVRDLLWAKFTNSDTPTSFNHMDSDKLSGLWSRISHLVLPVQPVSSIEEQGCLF
Chain of Neurogenic locus notch homolog protein 2 (Homo sapiens) (Q04721 whole entry, looked up, canonical isoform): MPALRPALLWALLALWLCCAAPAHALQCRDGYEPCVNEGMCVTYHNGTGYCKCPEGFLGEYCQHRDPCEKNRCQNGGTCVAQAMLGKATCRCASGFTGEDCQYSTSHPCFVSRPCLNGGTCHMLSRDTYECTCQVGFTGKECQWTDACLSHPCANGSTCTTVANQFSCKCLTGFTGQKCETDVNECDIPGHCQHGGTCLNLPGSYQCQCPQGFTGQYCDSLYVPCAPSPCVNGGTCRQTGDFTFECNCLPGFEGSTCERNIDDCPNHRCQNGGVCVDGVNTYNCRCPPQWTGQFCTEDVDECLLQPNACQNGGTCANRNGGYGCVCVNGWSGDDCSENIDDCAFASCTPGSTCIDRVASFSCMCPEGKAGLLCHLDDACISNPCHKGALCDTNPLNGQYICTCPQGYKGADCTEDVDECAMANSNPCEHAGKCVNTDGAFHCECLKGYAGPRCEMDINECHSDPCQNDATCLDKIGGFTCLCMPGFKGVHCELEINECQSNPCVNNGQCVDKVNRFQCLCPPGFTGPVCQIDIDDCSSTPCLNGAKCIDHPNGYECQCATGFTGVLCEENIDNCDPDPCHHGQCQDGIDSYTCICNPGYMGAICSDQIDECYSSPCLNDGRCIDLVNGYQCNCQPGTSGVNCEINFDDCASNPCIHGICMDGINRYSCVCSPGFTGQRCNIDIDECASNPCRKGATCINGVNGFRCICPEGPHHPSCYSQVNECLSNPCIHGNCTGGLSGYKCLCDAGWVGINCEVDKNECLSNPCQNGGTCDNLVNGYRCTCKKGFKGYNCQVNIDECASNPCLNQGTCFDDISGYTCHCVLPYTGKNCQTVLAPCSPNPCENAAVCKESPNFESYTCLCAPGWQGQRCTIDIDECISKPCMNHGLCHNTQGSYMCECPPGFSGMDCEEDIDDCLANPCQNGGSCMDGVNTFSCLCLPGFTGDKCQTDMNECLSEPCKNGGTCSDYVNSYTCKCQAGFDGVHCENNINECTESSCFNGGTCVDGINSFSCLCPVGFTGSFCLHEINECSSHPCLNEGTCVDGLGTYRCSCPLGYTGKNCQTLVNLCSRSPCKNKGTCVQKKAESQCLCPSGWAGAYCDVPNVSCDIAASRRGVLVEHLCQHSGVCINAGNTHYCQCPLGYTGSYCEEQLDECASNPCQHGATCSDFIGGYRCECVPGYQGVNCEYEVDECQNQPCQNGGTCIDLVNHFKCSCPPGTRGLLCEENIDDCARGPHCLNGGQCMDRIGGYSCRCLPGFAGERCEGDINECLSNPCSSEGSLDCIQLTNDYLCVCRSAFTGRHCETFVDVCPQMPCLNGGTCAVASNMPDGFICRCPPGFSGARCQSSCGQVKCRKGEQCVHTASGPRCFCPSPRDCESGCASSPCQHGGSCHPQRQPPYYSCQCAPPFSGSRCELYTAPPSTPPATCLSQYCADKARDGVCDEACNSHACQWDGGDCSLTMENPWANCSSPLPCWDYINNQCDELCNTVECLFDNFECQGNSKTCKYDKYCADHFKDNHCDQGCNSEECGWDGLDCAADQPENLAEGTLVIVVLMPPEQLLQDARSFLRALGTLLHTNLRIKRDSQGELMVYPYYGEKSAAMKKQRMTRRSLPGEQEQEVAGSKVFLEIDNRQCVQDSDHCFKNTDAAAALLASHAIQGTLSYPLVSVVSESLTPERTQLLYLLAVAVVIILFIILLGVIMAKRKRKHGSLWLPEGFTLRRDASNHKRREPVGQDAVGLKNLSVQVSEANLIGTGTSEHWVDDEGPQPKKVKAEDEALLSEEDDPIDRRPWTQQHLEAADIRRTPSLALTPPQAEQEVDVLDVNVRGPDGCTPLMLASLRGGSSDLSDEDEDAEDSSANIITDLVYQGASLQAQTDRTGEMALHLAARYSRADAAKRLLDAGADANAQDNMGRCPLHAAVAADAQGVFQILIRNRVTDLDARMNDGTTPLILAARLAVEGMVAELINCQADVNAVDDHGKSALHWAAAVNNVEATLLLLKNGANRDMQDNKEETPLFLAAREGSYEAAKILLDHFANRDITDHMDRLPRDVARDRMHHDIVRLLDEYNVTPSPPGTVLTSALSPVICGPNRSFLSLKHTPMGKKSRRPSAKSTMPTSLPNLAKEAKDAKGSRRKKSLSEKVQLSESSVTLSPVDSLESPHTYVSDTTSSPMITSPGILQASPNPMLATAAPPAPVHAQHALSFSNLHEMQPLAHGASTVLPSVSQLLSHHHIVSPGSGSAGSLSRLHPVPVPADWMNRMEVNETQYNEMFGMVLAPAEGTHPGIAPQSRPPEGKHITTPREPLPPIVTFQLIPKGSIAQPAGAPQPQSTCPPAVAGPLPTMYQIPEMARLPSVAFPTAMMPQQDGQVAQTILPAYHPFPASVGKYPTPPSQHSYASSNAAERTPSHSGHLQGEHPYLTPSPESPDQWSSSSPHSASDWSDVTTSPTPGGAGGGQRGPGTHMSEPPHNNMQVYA
Chain of Pro-neuregulin-1, membrane-bound isoform (Homo sapiens) (Q02297 whole entry, looked up, the tested form may be a part, canonical isoform): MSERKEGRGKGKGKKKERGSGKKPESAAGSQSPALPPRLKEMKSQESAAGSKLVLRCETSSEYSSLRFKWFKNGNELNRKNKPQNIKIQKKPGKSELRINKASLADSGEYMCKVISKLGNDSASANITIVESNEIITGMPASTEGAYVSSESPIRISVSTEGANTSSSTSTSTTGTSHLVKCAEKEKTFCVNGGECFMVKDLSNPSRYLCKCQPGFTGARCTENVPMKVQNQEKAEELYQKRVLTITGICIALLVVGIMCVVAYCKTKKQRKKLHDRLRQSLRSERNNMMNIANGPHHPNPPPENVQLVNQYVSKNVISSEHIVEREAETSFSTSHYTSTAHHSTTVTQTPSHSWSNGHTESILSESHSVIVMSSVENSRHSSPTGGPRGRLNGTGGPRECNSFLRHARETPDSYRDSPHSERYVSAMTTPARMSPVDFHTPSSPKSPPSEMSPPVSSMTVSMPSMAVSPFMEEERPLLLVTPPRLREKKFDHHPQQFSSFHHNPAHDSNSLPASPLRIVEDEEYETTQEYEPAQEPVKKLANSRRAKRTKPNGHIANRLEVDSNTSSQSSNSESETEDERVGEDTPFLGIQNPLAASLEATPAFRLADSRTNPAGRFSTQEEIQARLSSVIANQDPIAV

On to `CN(C)CCCCNC(=O)[C@H]1C[C@H]2C(=O)N[C@@H](CCCC[N+](C)(C)C)C(=O)N2[C@H]1c1cccc(OCCO)c1`, for which the composite z-score in [1] was -0.235; in [2], 1.09; in test [3] it was -0.116; in [4], -0.0012; in test [5], -0.606; in [6], 0.417. In addition, the composite z-score was 1.26 in [7]; -0.268 in test [9]; -0.0994 in test [10]; 1.53 in test [11]; 2.05 in [15]; -0.204 in [17]. Moreover, the composite z-score is 1.35 in test [18], 0.907 in [19] and -0.0733 in test [20]. Further, the z-score in [8] is 2.9 (inactive); in [12], -0.359 (inactive); in [13], 0.276 (inactive); in [14], -0.702 (inactive); in [16], 0.305 (inactive).

Take `CCCC=C(CCC)[C@@H](NC(=O)Cc1ccccc1)c1ccc(C(=O)OC)cc1`: the composite z-score is 1.22 in test [1]; -0.0985 in test [2]; 0.254 in test [3]; 0.536 in test [4]; 1.13 in [5]; 0.807 in test [6]. Moreover, the composite z-score in [7] was found to be 0.606; in test [9] it was 0.94; in test [10], 3.03; in test [11], 0.658; in test [15], 1.54; in [17], 1.1. The figures for the composite z-score in [18], in [19] and in test [20] were 0.234, 0.505 and 0.577, respectively. For the same molecule, the z-score in test [8] is -0.26 (inactive); in test [12], 0.761 (inactive); in test [13], 0.847 (inactive); in test [14], 0.762 (inactive); in test [16] it was -0.556 (inactive).

Regarding `C[N+](C)(C)CCCCCCNC(=O)[C@@H]1C[C@@H]2C(=O)NCC(=O)N2[C@@H]1c1ccc(O)cc1`, the composite z-score in test [1] is -0.416; in test [2] it was 1.27; in [3], -0.116; in [4], 0.391; in test [5], -0.149; in test [6] it was 1.51. Moreover, the composite z-score in test [7] was 1.43; in [9], 0.0022; in test [10], -0.0088; in [11], 1.53; in test [15], 2.39; in test [17], -0.0942. In addition, the composite z-score is 1.53 in [18], 1.06 in test [19] and -0.141 in test [20]. The z-score in test [8] was 2.8 (inactive); in test [12], 0.302 (inactive); in test [13] it was 0.274 (inactive); in [14] it was -0.0145 (inactive); in [16] it was -0.239 (inactive).

Consider `COc1ccc([Si](C)(C)[C@@H]2[C@@H](CCO)O[C@]3(C(=O)N(Cc4ccc(N5C(=O)c6ccccc6Oc6ccccc65)cc4)c4ccccc43)[C@H]2C)cc1`, for which the composite z-score in [1] is 0.197; in test [2], -0.589; in [3], -0.106; in test [4], -0.124; in [5] it was -0.323; in [6], 1.09. Moreover, the composite z-score is 0.736 in test [7]; -0.0716 in [9]; -0.0324 in [10]; 0.106 in test [11]; -0.49 in test [15]; -0.0359 in test [17]. In addition, the composite z-score was -0.0905 in test [18], 0.18 in [19] and -0.241 in [20]. Further, the z-score in [8] was -1.69 (inactive); in test [12], 3.36 (inactive); in test [13], 0.262 (inactive); in test [14] it was 37.6 (active); in [16], 0.045 (inactive).

Regarding `CC(C)c1ccc(NN2C(C(O)c3ccccn3)C=CC3C(=O)N(c4ccccc4)C(=O)C32)cc1` (stereo not given), the composite z-score in test [1] is -0.311; in [2], 0.205; in test [3], 0.235; in test [4], 1.17; in test [5] it was 1.64; in [6], 1.64. Further, the composite z-score in test [7] is 1.42; in [9] it was 1.49; in [10], 0.347; in test [11], 1.5; in [15], 3.7; in test [17] it was 0.0038. Moreover, the figures for the composite z-score in test [18], in [19] and in test [20] were 1.7, 1.05 and 0.154, respectively. Also, the z-score was 3.43 (inactive) in [8]; 0.485 (inactive) in [12]; -0.951 (inactive) in [13]; -0.252 (inactive) in test [14]; -0.405 (inactive) in [16].
